The nature of experiment [1]: HPAF-II 24hr Apoptosis Induction qHTS against the NCATS CANVASS Library (AID 1347356). Also: 0% is about no effect. The essentials: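 Caspase-Glo 3/7 luminescence, read after 15 min room-temperature development, measures apoptosis in HPAF-II cells treated 24 h at 37 degrees C with an 11-point concentration series; 500 cells/well; doxorubicin control.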
In general terms: In qHTS, concentration-response curves come from the screen itself.

A short description of experiment [2]: HEK293 18hr Apoptosis Induction qHTS against the NCATS CANVASS Library (AID 1347357). Also: 0% is about no effect. The procedure, abridged:
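Natural products applied to HEK293 for 18 hr; Caspase-Glo 3/7 readout.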

Experiment [3] in a line: HPAF-II 18hr Apoptosis Induction qHTS against the NCATS CANVASS Library (AID 1347360). Also: 0% is about no effect. The essentials:
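Luminescent DEVD-substrate signal, proportional to caspase activity, is measured in HPAF-II cells after 18-hour treatment across a concentration series; doxorubicin serves as control.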

Experiment [4] can be described thus: HEK293 12hr Apoptosis Induction qHTS against the NCATS CANVASS Library (AID 1347361). Also: 0% is about no effect. The procedure, abridged: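 Luminescent caspase-3/7 signal, proportional to enzyme activity, was recorded from HEK293 cultures in DMEM + 10% FBS treated for 12 hours with titrated natural products (11 points). Doxorubicin (0.1nM - 4uM) served as control.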
Experiment [5] has as its system NAD(P)H diaphorase (Clostridium kluyveri). As to the kind of experiment: Diaphorse counterscreen qHTS: Assay Interference Panel against the NCATS CANVASS Library (AID 1347362). Also: 0% is about no effect. The essentials: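 Counterscreen for coupling-enzyme interference: resorufin fluorescence from resazurin/NADH turnover, read after 5 min at room temperature. Compounds were tested over an 11-point series after 15 min dark preincubation with diaphorase in PBS-Tween.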

Experiment [6] addresses Nuclear receptor subfamily 1 group I member 3 (Homo sapiens) (UniProt Q14994). As to the kind of experiment: qHTS for Constitutive Androstane Receptor (CAR) Antagonist screened against the NCATS CANVASS Library (AID 1347372). Also: potency is read from the fitted curve at half-maximal effect.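 As to activity change, negative = inhibition: cells stimulated with 50 nM CITCO agonist so inhibition reflects antagonism; % is scaled to controls: 0 for no effect and ±100 for the full control effect.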 The essentials:
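Antagonist mode: compound added alongside 50 nM CITCO to HepG2-hCAR-CYP2B6 reporter cells, 24hr at 37C. Viability by CellTiter-Fluor fluorescence, then CAR-driven luciferase by ONE-Glo luminescence.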

Experiment [7] shares this target. As to the kind of experiment: qHTS for Constitutive Androstane Receptor (CAR) Agonist screened against the NCATS CANVASS Library (AID 1347373).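 Also: every well also contained 1.5 µM PK11195 alongside the test compound; 0% is about no effect.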 The essentials:
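Agonist mode with 1.5uM PK11195 present: compounds for 24hr on HepG2-hCAR-CYP2B6 cells. CellTiter-Fluor fluorescence (ex 405, em 540 nm) gives viability; ONE-Glo luminescence reports CAR activation.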

Experiment [8] in a line: 10-beta competent E. coli microbial cell viability qHTS against the NCATS CANVASS Library (AID 1347376). Also: 0% is about no effect. The essentials:
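Read-out: BacTiter-Glo ATP luminescence, taken 20 min after reagent addition. Beforehand, 10-beta competent E. coli at 0.2 OD had been incubated overnight at 37C with compounds at 11 concentrations.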

Experiment [9] is described as follows: DH5-alpha competent E. coli microbial cell viability qHTS against the NCATS CANVASS Library (AID 1347377). Particulars: outcome: dose series up to 46.1 µM unless noted. The procedure, abridged: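 Bacterial viability as ATP-dependent luminescence (BacTiter-Glo), read after overnight 37 °C exposure of DH5-alpha competent E. coli to compounds in 11-point titration.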

The nature of experiment [10]: qHTS for Inflammasome Signaling Inhibitors: IL-1-beta AlphaLISA screen against the NCATS CANVASS Library (AID 1347379).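 Also: human THP-1 cells primed with LPS then triggered with ATP.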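 As to activity change, negative = inhibition: secreted IL-1B measured as AlphaLISA emission at 615 nm; % is scaled to controls: 0 for no effect and ±100 for the full control effect; lower signal means less IL-1B release which is the wanted effect.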 The procedure, abridged: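 Secreted IL-1B from human THP-1 cells quantified by AlphaLISA 16 hr after compound addition (final up to 57.5 uM). A 1 hr compound pretreatment preceded inflammasome activation with 250 ng/mL LPS plus 1.25 mM ATP (final).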

The nature of experiment [11]: Cytotoxicity qHTS for assessment of Hepg2 cells membrane integrity screened against the NCATS CANVASS Library (AID 1347387). The procedure, abridged:
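Membrane damage quantified as fluorescent LDH-release signal (ex 560, em 590 nm) in HepG2 cells treated 5 hr at 37C. qHTS format, 11 concentrations spanning 0.59 nM - 46 uM final, cells plated at 2000 per well the night before.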

Experiment [12] can be described thus: qHTS for Activators of p53 Stress Response Pathway screened against the NCATS CANVASS Library (AID 1347388). Also: 0% is about no effect. The essentials: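 Beta-lactamase reporter driven by p53 response elements in HCT-116 cells, read as the 460 nm/530 nm emission ratio after CCF4 loading, following 16 h of exposure to an 11-point series. Cell viability was measured in the same wells by CellTiter-Glo luminescence.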

Experiment [13] is described as follows: qHTS to identify inhibitors of the type 1 interferon - major histocompatibility complex class I in skeletal muscle: primary screen against the NCATS Mechanism Interrogation Plate v5.0 (MIPE) Libary (AID 1347411). Also: potency is read from the fitted curve at half-maximal effect; nearly all actives have a fitted effect of over 65% in size. The procedure, abridged:
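Luminescence from CRISPR HiBit-tagged endogenous HLA-B in human myoblasts reported MHC class I level after 24 h of IFN-beta (4 ng/ml) plus compound. Compounds ran as 11-point 1:3 series, top 46 uM final.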

Experiment [14] in a line: Primary qHTS for inhibitors of nuclear receptor binding SET domain protein 2 (NSD2) in an isogenic RCH-ACV NSD2 p.E1099K mutant (9B) (AID 1645876). Also: nearly all actives have a fitted effect of over 70% in size. Also: potency is read from the fitted curve at half-maximal effect.
The nature of experiment [15]: Primary qHTS for inhibitors of nuclear receptor binding SET domain protein 2 (NSD2) in an RCH-ACV wild type WT cells (2C) (AID 1645877). Also: nearly all actives have a fitted effect of over 70% in size. Also: potency is read from the fitted curve at half-maximal effect.
Experiment [16] concerns the target Glutathione peroxidase 1 (Homo sapiens) (UniProt P07203). As to the kind of experiment: Primary qHTS Assay for Inhibitors of Recombinant Selenoprotein Glutathione Peroxidase 1 (GPX1) (AID 1845191). Also: nearly all actives have a fitted effect of over 65% in size. The procedure, abridged: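 NADPH consumption tracked by fluorescence at 340/450 nm between t=0 and t=15 min, room temperature. Final mix: 10 nM GPX1, 100 nM glutathione reductase, 1 mM GSH, 0.5 mM NADPH, 0.5 mM cumene hydroperoxide, 0.01% BSA; 30 min compound–enzyme preincubation.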

Experiment [17] in a line: qHTS assay to identify inhibitors of the type 1 interferon - major histocompatibility complex class I in skeletal muscle: Counter screen cell viability and HiBit confirmation (AID 1347412). Also: potency is read from the fitted curve at half-maximal effect. As to activity change, negative = inhibition: % is scaled to controls: 0 for no effect and ±100 for the full control effect. As to all read-outs here: nearly all actives have a fitted effect of over 60% in size. Particulars: iHSKM muscle cells + IFN-b, HiBiT or CellTiter-Glo, 24 h; for Potency: HiBiT; for activity change, negative = inhibition: Viability, at 45.9 µM (top of the series). The procedure, abridged:
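Human myoblast knock-in line, 4.0 ng/ml IFN-beta stimulation, 24 h compound treatment. Endpoints: HiBiT lytic luminescence (HLA-B level) and CellTiter Glo (ATP). Dosing 12 concentrations, 3-fold steps, 46 uM highest final.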

For experiment [18], the target named is Phospholipid hydroperoxide glutathione peroxidase GPX4 (Homo sapiens) (UniProt P36969). Nature of the experiment: Primary qHTS Assay for Inhibitors of Recombinant Selenoprotein Glutathione Peroxidase 4 (GPX4) (AID 1845192). Also: % is scaled to controls: 0 for no effect and ±100 for the full control effect; nearly all actives have a fitted effect of over 65% in size. Particulars: outcome: dose series up to 50 µM unless noted. The essentials: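 NADPH consumption followed by fluorescence at 340/450 nm, t=0 and after 15 min at room temperature. Reaction started with cumene hydroperoxide (0.5 mM final) after 30 min compound–GPX4 preincubation; final 200 nM GPX4, 100 nM GR, 1 mM GSH, 0.5 mM NADPH.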
Chain of Phospholipid hydroperoxide glutathione peroxidase GPX4 (Homo sapiens) (P36969 whole entry, looked up): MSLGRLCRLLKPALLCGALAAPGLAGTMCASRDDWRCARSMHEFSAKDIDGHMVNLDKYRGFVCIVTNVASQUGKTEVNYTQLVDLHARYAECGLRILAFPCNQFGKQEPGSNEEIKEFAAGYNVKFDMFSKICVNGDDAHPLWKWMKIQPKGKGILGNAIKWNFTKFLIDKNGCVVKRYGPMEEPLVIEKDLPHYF

Experiment [19] is described as follows: qHTS drug screen for cell cycle checkpoint inhibitors in PARPi-resistant BRCA-mutant ovarian cancer cell lines. (AID 1963452; calls by dose curve). Particulars: PEO1/OlaR viability, CellTiter-Glo luminescence, 96 h, stronger effect = lower value. The procedure, abridged: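 PEO1, PEO4 and PEO1/OlaR ovarian cancer cells, 600 per well, exposed 96 h at 37C to a dilution series. Viability read by CellTiter-Glo luminescence, normalized to DMSO and empty wells; activity summarized as Z-AUC.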

A short description of experiment [20]: Redox Reaction Profiling qHTS: Assay Interference Panel against the NCATS CANVASS Library (AID 1347401).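 Also: 100% = activation by 2 µM chloranil control.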 The procedure, abridged:
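Redox-cycling liability assessed as DTT-driven conversion of resazurin (5 uM, with 200 uM DTT, HEPES pH 7.3) to fluorescent resorufin. Fluorescence at 525/598 nm measured initially and after 15 min dark incubation.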

Setting [21] is: measured here: PEO1 parental Z-AUC.

The results in this text go back to PubChem BioAssay (NCATS).

Results filed as inconclusive are left out. The source made the active and inactive calls. Unless noted, calls follow the shape of the dose curve; as a rule, active = well fitted curve in the direction sought with a large enough effect; inconclusive = small, poorly fitted or top-dose-only effect, or another doubt; inactive = no such curve, though single readings can be large; an effect the other way counts as inactive or inconclusive.

Chain of Glutathione peroxidase 1 (Homo sapiens) (P07203 whole entry, looked up): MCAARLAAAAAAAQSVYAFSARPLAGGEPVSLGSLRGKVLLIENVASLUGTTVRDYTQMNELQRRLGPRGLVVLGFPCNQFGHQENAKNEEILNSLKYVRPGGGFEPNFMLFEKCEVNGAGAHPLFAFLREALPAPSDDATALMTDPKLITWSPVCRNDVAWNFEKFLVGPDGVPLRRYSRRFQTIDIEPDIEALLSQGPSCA
Chain of Nuclear receptor subfamily 1 group I member 3 (Homo sapiens) (Q14994 whole entry, looked up): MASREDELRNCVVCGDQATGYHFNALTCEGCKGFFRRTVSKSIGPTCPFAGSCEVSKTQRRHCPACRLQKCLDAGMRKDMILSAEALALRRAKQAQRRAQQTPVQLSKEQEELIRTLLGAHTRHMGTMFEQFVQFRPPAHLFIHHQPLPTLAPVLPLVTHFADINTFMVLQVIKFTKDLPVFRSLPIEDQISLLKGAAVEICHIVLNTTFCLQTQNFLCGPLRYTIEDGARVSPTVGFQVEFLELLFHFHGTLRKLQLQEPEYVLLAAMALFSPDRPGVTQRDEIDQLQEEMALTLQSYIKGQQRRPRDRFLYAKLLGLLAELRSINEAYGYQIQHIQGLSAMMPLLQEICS

With `C/C(=C\[C@@H](C)CC/C=C/CC/C=C/C(=O)O)[C@H](O)[C@H](C)C(=O)CCCC1CC(=O)NC(=O)C1`, the compound was classed as inactive in experiment [1], in [4], in experiment [8], in experiment [9] and in [11]. Moreover, the Potency result in experiment [2], in experiment [3], in experiment [5], in experiment [6], in experiment [7] and in experiment [10] was “inactive” throughout. The Potency entry in [12] is “inactive”.

For `CC1=C2[N-][C@H]([C@H](CC(N)=O)[C@@]2(C)CCC(=O)NC[C@@H](C)OP(=O)([O-])O[C@H]2[C@@H](O)[C@@H](n3cnc4cc(C)c(C)cc43)O[C@@H]2CO)[C@]2(C)N=C(C(C)=C3N=C(C=C4N=C1[C@@H](CCC(N)=O)C4(C)C)[C@@H](CCC(N)=O)[C@]3(C)CC(N)=O)[C@@H](CCC(N)=O)[C@]2(C)CC(N)=O.O.[Co+2]`, the Potency in [13] is 8.29 µM (active); in [17], 14 µM (active). In addition, the Potency result in experiment [14], in experiment [15] and in [16] was “inactive” throughout. Also, the activity change, negative = inhibition in experiment [17] is -18.1% (inactive).

In the case of `Fc1cccc(-n2cnc3c(NCc4nc5c(F)c(F)ccc5[nH]4)nc(N4CCOCC4)nc32)c1`, the Potency is 0.523 µM (active) in experiment [13], 0.166 µM (active) in [14], 0.166 µM (active) in experiment [15] and 0.442 µM (active) in [17]. Moreover, the Potency entry in experiment [16] and in experiment [18] was “inactive” in each case. The Z-AUC in [19] is -1.76 (inactive); in experiment [19] (setting [21]), -2.45; in experiment [19] (measured here: PEO4 Z-AUC), -2.33. Also, the activity change, negative = inhibition in experiment [17] was -14.7% (inactive).

On to `C/C(=C\[C@H](C)C(=O)C[C@H](O)CC1CC(=O)NC(=O)C1)[C@@H]1OC(=O)CCCC/C=C/[C@@H](O)C[C@@H]1C`, for which the compound was called inactive in experiment [1], in [4], in experiment [8], in experiment [9] and in [11]. Also, the Potency result in experiment [2], in [3], in experiment [5], in experiment [7] and in experiment [20] was “inactive” each time. In addition, the results for the Potency in experiment [6] and in experiment [10] were 14.8 µM (active) and 34.3 µM (active), respectively.

With `C/C1=C/[C@@H](C)[C@H](O)C/C=C/CC/C=C/C(=O)O[C@@H]1[C@H](C)C(=O)CCCC1CC(=O)NC(=O)C1`, the compound was classed as inactive in experiment [1], in experiment [4], in [8], in [9] and in experiment [11]. The Potency result in experiment [2], in experiment [3], in experiment [5], in [6], in experiment [7] and in experiment [10] was “inactive” each time. In addition, the Potency result in experiment [12] and in [20] was “inactive” each time.

For the compound `C[C@H](CCC(O)C(C)(O)CO)[C@@]1(O)CC[C@@]2(C)C3=C(CC[C@@]21C)[C@@]1(C)CCC(OC(=O)CCC(=O)O)C(C)(C)[C@@H]1CC3` (some centres undefined), the compound was called inactive in [1], in [4], in experiment [8], in [9] and in experiment [11]. For the same compound, the Potency entry in experiment [2], in experiment [3], in experiment [5], in [6], in experiment [7] and in experiment [10] was “inactive” each time. The Potency entry in experiment [12] and in experiment [20] was “inactive” each time.

Regarding `C[C@H](NC(=O)/C(C#N)=C/c1cccc(Br)n1)c1ccccc1`, the Potency was 10.4 µM (active) in [13], 14.8 µM (active) in experiment [14], 14.8 µM (active) in [15] and 7.01 µM (active) in experiment [17]. In addition, the Potency result in [16] and in experiment [18] was “inactive” each time. The Z-AUC in [19] was 0.178 (inactive); in experiment [19] (setting [21]), -0.139; in experiment [19] (measured here: PEO4 Z-AUC), -0.487. Also, the activity change, negative = inhibition in experiment [17] was 17% (inactive).

Take `CC(C)=CCC[C@]1(C)[C@H]2CC(=O)[C@@]3(CO3)[C@@H]1C2`: the outcome in experiment [1], in experiment [4], in experiment [8], in [9] and in [11] was inactive. The Potency entry in [2], in [3], in experiment [5], in experiment [6], in experiment [7] and in experiment [10] was “inactive” in each case. Moreover, the Potency entry in experiment [12] and in [20] was “inactive” in each case.
